Where “and” joins values, the source holds several entries; their conditions need not be identical. Equal values may be shown once. Some structures have more than one record in an assay (separate samples or runs), and their calls can disagree. Calls of active or inactive are those of the source. Rule for the calls: active = hit-call score of the fitted dose curve at least 0.9, where 1 is the maximum; inactive = score below 0.9.

A short description of this assay: ATG_AP_2_CIS: Attagene CIS-FACTORIAL HepG2 Assay for human Activator Protein 2 (AP-2) (AID 2282932). The settings on record: HepG2 AP-2 cis-reporter, Attagene transcription factor profiling; actives raise or lower the signal. On the procedure: ATG_CIS is a cell-based, multiplexed-readout assay that uses HepG2, a human liver cell line, with measurements taken at 24 hours after chemical dosing in a 24-well plate.ATG_AP_2_CIS is one of 52 assay component(s) measured or calculated from the ATG_CIS assay. It is designed to make measurements of mRNA induction, a form of inducible reporter, as detected with fluorescence intensity signals by Reverse transcription polymerase chain reaction (RT-PCR) and Capillary electrophoresis technology.Data from the assay component ATG_AP_2_CIS was analyzed into 1 assay endpoint. This assay endpoint, ATG_AP_2_CIS, was analyzed with bidirectional fitting relative to DMSO as the negative control and baseline of activity. Using a type of inducible reporter, measures of mRNA for gain or loss-of-signal activity can be used to understand the reporter gene at the transcription factor-level as they relate to the gene TFAP2A and TFAP2B and TFAP2D. Furthermore, this assay endpoint can be referred to as a primary readout, because this assay has produced multiple assay endpoints where this one serves a reporter gene function. To generalize the intended target to other relatable targets, this assay endpoint is annotated to the dna binding intended target family, where the subfamily is basic helix-turn-helix leucine zipper.
Human liver HepG2 cells are transiently transfected with multiple reporter transcription units (MRTUs) in 6-well plates using FuGene 6 reagent (Roche; 3 ml FuGene/1 mg DNA). The MRTU constructs are regulated by a cis-regulating element (promoter). […] A major difference between the CIS and TRANS system is that in CIS activities of endogenous TFs are measured, whereas the TRANS assay evaluates changes in activities of exogenous, chimeric NR-Gal4 proteins. […] At the end of 24 hour incubation, total RNA was isolated using TriZol reagent (Invitrogen). The isolated RNA is then reverse-transcribed using oligo(dT) primer and Mo-MLV reverse transcriptase (Invitrogen) with DNAse I (Ambion) treatment for 30 min. The one-tenth of the produced cDNA was amplified by PCR using Taq DNA polymerase (Invitrogen) and two reporter sequence-specific primers. The PCR products were fluorescently labeled by primer extension with 6-arboxyfluorescein (6-FAM) 5'-labeled reporter sequence-specific primer (2 min at 95 C, 20 s at 68 C and 10 min at 72 C) and these products were digested with 5U of HpaI (New England Biolabs) for 2h at 37 C. The fragments were purified using Qiaquick PCR columns (Qiagen), analyzed on an ABI 3130xL genetic analyzer (Applied Biosystems) with peak positions identified by using a set of X-rhodamine (ROX)-labeled MapMarker1000 molecular weight standards (BioVentures). The raw capillary electrophoresis data was processed using Attagraph software (Attagene).
Regarding `COc1nc(C)nc(NC(=O)NS(=O)(=O)c2ccccc2OCCCl)n1`, the compound was called inactive.

With `CN(C)C(=O)Nc1ccc(Cl)c(Cl)c1`, the compound was classed as inactive.

For `c1ccc(Nc2ccccc2)cc1`, the outcome was inactive.

Take `OB(O)O`: the call was inactive.

Take `CCCN(CCC)C(=O)SCC`: the compound was called inactive.

As for `COC(=O)c1cccc(C)c1S(=O)(=O)NC(=O)Nc1nc(OCC(F)(F)F)nc(N(C)C)n1`, the call was inactive.

With `CCN(Cc1c(F)cccc1Cl)c1c([N+](=O)[O-])cc(C(F)(F)F)cc1[N+](=O)[O-]`, the outcome was inactive.

Consider `COC(=O)c1ccc(CNS(C)(=O)=O)cc1S(=O)(=O)NC(=O)Nc1nc(OC)cc(OC)n1`, for which the call was inactive.

Turning to `COC(=O)c1ccc(I)cc1S(=O)(=O)NC(=O)Nc1nc(C)nc(OC)n1`, the result was inactive.

For `CC(=O)S[C@@H]1CC2=CC(=O)CC[C@]2(C)[C@H]2CC[C@@]3(C)[C@@H](CC[C@@]34CCC(=O)O4)[C@H]12`, the compound was called inactive.

Regarding `COc1c(Cl)ccc(Cl)c1C(=O)O`, the result was inactive.

Take `CC(C)CCCCCCc1ccc(O)cc1`: the AC50 is 18.2 µM (active) and 17.2 µM (active); the result was inactive.

In the case of `CCCCOCCOCCOCc1cc2c(cc1CCC)OCO2`, the result was inactive.

With `COC(=O)c1c(Cl)nn(C)c1S(=O)(=O)NC(=O)Nc1nc(OC)cc(OC)n1`, the result was inactive.

As for `C#C[C@]1(O)CC[C@H]2[C@@H]3CCC4=CC(=O)CC[C@@H]4[C@H]3CC[C@@]21CC`, the result was inactive.

With `Cc1nn(C)c(Oc2ccccc2)c1C=NOCc1ccc(C(=O)OC(C)(C)C)cc1`, the call was inactive.

As to `CCOC(=O)[C@H](C)Oc1ccc(Oc2nc3ccc(Cl)cc3o2)cc1`, the result was inactive.

Turning to `C[C@]12CC[C@@H]3c4ccc(O)cc4C[C@@H](CCCCCCCCCS(=O)CCCC(F)(F)C(F)(F)F)[C@H]3[C@@H]1CC[C@@H]2O` (stereo not given in full), the outcome was inactive.

In the case of `COC(=O)c1ccccc1C(=O)O`, the compound was classed as inactive.

Take `COC(=O)c1ccccc1S(=O)(=O)NC(=O)Nc1nc(OC(F)F)cc(OC(F)F)n1`: the call was inactive.

For the compound `CCC(C)OC(=O)N1CCCCC1CCO` (stereo not given), the outcome was inactive.

As for `CCC(O)=C1C(=O)CC(C(=O)O)CC1=O` (stereo not given), the outcome was inactive.

As for `O=C(O)c1ccccc1`, the result was inactive.

Take `CCOC(=O)NCCOc1ccc(Oc2ccccc2)cc1`: the result was inactive.

Regarding `N[C@@H](Cc1cc(I)c(Oc2ccc(O)c(I)c2)c(I)c1)C(=O)O`, the compound was called inactive.

For the compound `CCCCCCC(C)OC(=O)COc1nc(F)c(Cl)c(N)c1Cl` (stereo not given), the call was inactive.

On to `CCOC(=O)COc1cc(-n2ncc(C(F)(F)F)c(C)c2=O)c(F)cc1Cl`, for which the compound was called inactive.

For the compound `CCCCC(CC)COC(=O)c1ccccc1C(=O)O` (stereo not given), the result was inactive.

`CC1(C)C(C=C(Cl)Cl)C1C(=O)OCc1cccc(Oc2ccccc2)c1` (stereo not given): the compound was classed as inactive.

Take `c1ccc2[nH]c(-c3cscn3)nc2c1`: the outcome was inactive.

Turning to `CCCCOC(=O)[C@@H](C)Oc1ccc(Oc2ccc(C(F)(F)F)cn2)cc1`, the result was inactive.

As for `CCCOC(=O)NCCCN(C)C`, the compound was called inactive.

With `O=C(c1ccc(O)cc1O)c1ccc(O)cc1O`, the compound was classed as inactive.

Take `Oc1ccc(C(c2ccc(O)cc2)C(Cl)(Cl)Cl)cc1`: the result was inactive.

On to `CCOC(=O)C(C)Oc1ccc(Oc2cnc3cc(Cl)ccc3n2)cc1` (stereo not given), for which the call was inactive.

Turning to `CCNc1nc(N)nc(Cl)n1`, the compound was classed as inactive.

As to `C[C@]12C[C@H](O)[C@H]3[C@@H](CCC4=CC(=O)CC[C@@]43C)[C@@H]1CC[C@@H]2C(=O)CO`, the compound was classed as inactive.

Take `C=CCOC(Cn1ccnc1)c1ccc(Cl)cc1Cl` (stereo not given): the AC50 is 50 µM (active).

As for `O=C(c1ccccc1)C1CCCCC1`, the result was inactive.

Broadly, the AC50 is the concentration giving half of the maximal activity seen.

The values above are taken from PubChem BioAssay (EPA / NIEHS).
